# In the library only some 4.3% were active in any assay of this set; here they are far more common.
# GLP1R ag = qHTS of GLP-1 Receptor Agonists. actives 0.007% (n = 380,000). AID 624172, 2012. HEK293 GLP-1R CRE-luciferase, luminescence, 4-6 h; cells express a hypersensitive GLP-1R form. Glucagon-like peptide 1 receptor (Homo sapiens), P43220. Potency, µM (highest dose often 45.6 µM), inactives show top-dose activation, hits mostly activators; further: potency means the concentration at half of the fitted maximal effect; % of control where 0% means no effect
# GLP1R inv ag = qHTS of GLP-1 Receptor Inverse Agonists (Inhibition Mode). actives 1.6% (n = 410,000). Glucagon-like peptide 1 receptor (Homo sapiens), P43220. HEK293 GLP-1R CRE-luciferase, luminescence, 24 h; GLP-1R form is constitutively active. Potency, µM (doses to about 38.3 µM), for the others: at the top dose activity change, negative = inhibition, actives largely listed as inhibitors; further: potency means the concentration at half of the fitted maximal effect; on the % scale 0 is the no-effect control and ±100 the full control effect; nearly all actives have a fitted effect of over 55% in size
#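 Stable HEK293 clone (constitutively active GLP-1R + cAMP-response luciferase); 200 cells/uL plated, 12 h pre-culture, compound 24 hr, 37 deg C/5% CO2; detection reagent 12 min RT; luminescence.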
# DRD3 agonist = qHTS of D3 Dopamine Receptor Agonist: qHTS; D(3) dopamine receptor (Homo sapiens), P35462; D3R DiscoveRx beta-arrestin cells, luminescence, 90 min; max activation, %; actives 0.58% (n = 410,000); in the data active means max activation above about 30%; further: 0% is about no effect
# Target sequence (P35462 whole entry, looked up): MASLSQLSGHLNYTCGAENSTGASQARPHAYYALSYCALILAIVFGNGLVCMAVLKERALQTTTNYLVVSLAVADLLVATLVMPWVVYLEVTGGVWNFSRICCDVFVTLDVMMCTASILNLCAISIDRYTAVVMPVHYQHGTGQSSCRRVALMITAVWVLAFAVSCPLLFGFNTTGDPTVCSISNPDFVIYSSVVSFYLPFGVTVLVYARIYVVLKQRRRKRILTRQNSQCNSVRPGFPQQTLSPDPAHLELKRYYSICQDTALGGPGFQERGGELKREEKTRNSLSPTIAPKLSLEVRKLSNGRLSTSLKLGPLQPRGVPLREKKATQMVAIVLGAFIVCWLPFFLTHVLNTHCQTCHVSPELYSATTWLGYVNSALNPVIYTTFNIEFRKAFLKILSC
#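 Agonist mode: compounds and dopamine controls were applied to plated cells for 90 min at 37 degrees C after an overnight attachment at 1500 cells/well. Luminescent read-out followed 30 - 60 minutes at room temperature with DiscoveRx detection reagent.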
# D3 antag = qHTS of D3 Dopamine Receptor Antagonist: qHTS; actives 2.5% (n = 360,000); D(3) dopamine receptor (Homo sapiens), P35462; D3R cells, DiscoveRx beta-arrestin luminescence, antagonist mode; active compounds read low; AID 652054, 2013; max response, negative = inhibition, %; in the data active means max response below about -50%; inconclusive means no clear call, values can overlap the other calls; further: on the % scale 0 is the no-effect control and ±100 the full control effect
#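 Cells expressing the human receptor were seeded at 1500 cells/well, incubated overnight at 37 degrees C in 5% CO2, then exposed to library compounds with dopamine controls for 90 minutes at 37 degrees C before luminescent detection.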
# The depositor's hits bear a star; ? = inconclusive; . = no result shown; [ ] = dose if it differs, or a comment. Unless noted, the call rests on the fitted dose curve; in most records, active means well fitted curve in the direction sought with a large enough effect; inconclusive means small, poorly fitted or top-dose-only effect, or another doubt; inactive means no such curve, though single readings can be large; an effect the other way counts as inactive or inconclusive.
SMILES,GLP1R ag,GLP1R inv ag,DRD3 agonist,D3 antag
c1ccc2c(c1)[IH]c1ccccc1-2,-11%,4.5µM*,-6,0
CC(C)[C@H]1C(=O)N2CCC[C@H]2[C@]2(O)O[C@](NC(=O)[C@@H]3C[C@@H]4c5cccc6[nH]cc(c56)C[C@H]4N(C)C3)(C(C)C)C(=O)N12,.,.,5,.
Cc1cccc(N2CCN(C(=O)CCNS(=O)(=O)c3ccc4c(c3)oc(=O)n4C)CC2)c1C,-6%,?,-9,4
COc1ccc(CN2CCN(C(=O)Cn3c(=O)oc4cc(Cl)ccc43)CC2)c(OC)c1OC,-4%,?,-5,-19
CC(Oc1ccc(Br)cc1)C(=O)N(Cc1nc(-c2ccccc2)no1)C(C)C (stereo not drawn),.,?,-11,.
C[C@]12CCC(=O)C=C1CC[C@@H]1[C@H]3CC[C@](C)(O)[C@@]3(C)CC[C@@H]12,12%[96 µM],.,.,.
CNC(C)C(O)c1ccc(O)cc1 (stereo not drawn),25%,.,0,.
CCOc1cc(C2NCc3ccccc3-n3cccc32)ccc1OC (stereo not drawn),-4%,10µM*,-8,-19
CCCOP(=O)(OCCC)c1nc(-c2ccccc2)oc1NCc1ccccc1,8%,10µM*,-9,5
COc1ccc(CC(=O)N2CCN(C)CC2)cc1OC,15%,0%,-3,-71*
O=C(Oc1ccc(Cl)c2cccnc12)N1CCCCCC1,24%,?,-7,0
O=c1[nH]c2ccccc2n1C1CCN(Cc2ccc(-c3nc4ccc(F)cc4nc3-c3ccccc3)cc2)CC1,-3%,4.5µM*,-19,-96*
CCc1ccc2c(c1)Sc1ccccc1CC2N1CCN(C)CC1 (stereo not drawn),-4%,?,-19,-116*
Fc1ccc(C2=CCN(C(c3ccc(Cl)cc3)c3nnnn3Cc3ccccc3)CC2)cc1 (stereo not drawn),8%,5.6µM*,8,5
COc1ccccc1/C=N/N=C(/N)N[N+](=O)[O-],14%,6%,4,-3
O=C(CN1C(=O)CN=C(c2ccccc2)c2ccccc21)Nc1cccc(C(F)(F)F)c1,.,?,7,.
OC(CN1CCC(c2c[nH]c3ccccc23)CC1)C(F)(F)F (stereo not drawn),1%,?,-6,-63*
CCN(CC)C(=O)c1ccc(NC(=O)c2cn(-c3ccccc3)nc2-c2ccc(OC)cc2)cc1,9%,4.5µM*,1,-5
c1ccc(CN2CCN(Cc3ccc4c(c3)OCCO4)CC2)cc1,4%,-21%,-15,-76*
COc1ccc(CCNC(=O)c2ccc3c(c2)N(Cc2cccc(Cl)c2)C(=O)CS3)cc1OC,-3%,?,1,.
CC(Cc1ccccc1)[n+]1cc(/N=C(\N)[O-])on1 (stereo not drawn),9%,-25%,-2,6
ClC1=C(Cl)C2(Cl)C3C4CC(C5OC45)C3C1(Cl)C2(Cl)Cl (stereo not drawn),21%,.,.,.
CN(C)c1ccc(CN2CC=C(c3ccc(F)cc3)CC2)cc1,-11%,?,-60,-88*
O=C(CN1CCOCC1)c1cccc2ccccc12,-9%,11%,-7,-55*
COc1cccc(CNC(=O)c2cc3c(-c4ccccc4F)nn(C)c3s2)c1,.,?,0,.
SMILES,GLP1R ag,GLP1R inv ag,DRD3 agonist,D3 antag
COc1ccc(Br)cc1CNCCc1ccc2c(c1)OCO2,1%,?,-6,-19
O=c1[nH]c(=O)n(C2CCCCCC2)c(O)c1C=NCC1CCCO1 (stereo not drawn),-1%,-8%,11,-51*
O=c1[nH]c2ccccc2n1CCCN1CCC(n2c(=O)[nH]c3cc(Cl)ccc32)CC1,5%,3%,-90,-103*
CC(C)(C)c1csc(NC(=O)Nc2ccccc2)n1,29%,10µM*,-9,-2
CCC(=O)O[C@@](Cc1ccccc1)(c1ccccc1)[C@H](C)CN(C)C,-7%[96 µM],.,.,.
O=C(CCN1CCN(CCO)CC1)N1c2ccccc2Sc2ccc(C(F)(F)F)cc21,-1%,-32%,-34,-74*
O=c1c2ccccc2nc(/C=C/c2ccc(O)cc2)n1-c1ccc(O)cc1,13%,-24%,3,18
O=C1c2ccccc2C(=O)c2ccccc21,23%,.,4,.
CCOc1cc2c(cc1OCC)-n1cccc1C(c1ccc(OC)c(O)c1)NC2 (stereo not drawn),17%,?,-9,-22
CCc1ccccc1NC(=O)C(CC)Oc1ccccc1-c1nnc(-c2ccccc2)o1 (stereo not drawn),.,?,-21,.
CC1(O)CCC2C3CCC4=CC(=O)CCC4(C)C3(F)C(O)CC21C (stereo not drawn),10%,.,.,.
CC1CCN(CC#CCOc2ccc(Cl)cc2)CC1,2%,?,-26,-105*
O=C(CN1CCOCC1)c1ccc(Br)cc1,-1%,13%,-15,?
CCN1/C(=C\C=C\C2=[N+](CC)c3ccccc3C2(C)C)C(C)(C)c2ccccc21,-27%,?,-12,-96*
O=C1NC(=O)C(=Cc2ccccc2OCCOc2ccc([N+](=O)[O-])cc2)C(=O)N1,6%,10µM*,-5,-17
CCOc1ccc(C(=O)NC2CC3CCCC(C2)N3Cc2ccccc2)cc1 (stereo not drawn),0%,?,-9,-54*
C=CCC1=C(C)C(OC(=O)C2C(C=C(C)C)C2(C)C)CC1=O (stereo not drawn),0%[96 µM],.,-11,.
C[N+]1(CCF)[C@@H]2CC[C@@H]1CC(OC(=O)C(O)(c1ccccc1)c1ccccc1)C2 (stereo partly drawn),11%,.,.,.
COc1ccc2[nH]c(C)c(CCNCc3cccnc3)c2c1,-5%,-1%,-5,-19
COc1cc(C(=O)NCCSc2c(-c3ccccc3)[nH]c3ccccc23)cc(OC)c1OC,.,?,1,.
Cc1cccc(NP(=O)(Oc2ccccc2F)Oc2ccccc2F)c1,-17%,11µM*,-1,15
Cc1cc(N=Nc2ccccc2C)ccc1N,17%,10µM*,-7,12
COC(=O)[C@H]1[C@@H](OC(=O)c2ccccc2)C[C@@H]2CC[C@H]1N2C,.,.,-11,.
Cc1ccc(O)c(C(=O)c2cc(C(=O)NCc3ccccc3)c(=O)n(Cc3ccccc3)c2)c1,6%,-4%,-24,-69*
CNC1(c2ccccc2Cl)CCCCC1=O (stereo not drawn),0%,2%,8,4
CCCN(CCC)CCc1c[nH]c2ccccc12,3%[96 µM],.,2,.
COc1cc(CN2CC=C(c3ccc(F)cc3)CC2)cc(OC)c1,-2%,?,-24,-88*
CCOC(=O)c1ccc(N2C(=O)CC(N3CC=C(c4ccc(F)cc4)CC3)C2=O)cc1 (stereo not drawn),-8%,-13%,0,-24
Cc1ccc(S(=O)(=O)NCCC(=O)Nc2ccc(Cl)cc2C(=O)c2ccccc2)cc1,8%,11µM*,10,-5
C=CCN1CC[C@]23c4c5ccc(O)c4O[C@H]2[C@@H](O)C=C[C@H]3[C@H]1C5,-3%,.,-9,.

# Screens: PubChem BioAssay, National Center for Advancing Translational Sciences (NCATS)
